Results as given in PubChem BioAssay (NCI).
The panel holds about 83,000 compounds, 20% with a hit somewhere; the sample as a whole holds those more often.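 Cells were grown in 96-well plates and exposed to the test compound at a single concentration for 48 hours; results are reported as percent growth, with values below 10 considered active.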 Unmarked numbers belong to inactive results. The source made the active and inactive calls.

What was measured:
Assay in all cases: NCI-60 one-dose screen, 48 h (100 = growth as untreated, 0 = no growth, -100 = all killed)
Settings in all cases: 10 µM unless noted
HCT-15 colon = test system: HCT-15 colon
HT29 colon = test system: HT29 colon
SNB-75 CNS = test system: SNB-75 CNS
SNB-19 CNS = test system: SNB-19 CNS
U251 CNS = test system: U251 CNS
PC-3 prostate = test system: PC-3 prostate
SK-MEL-5 melanoma = test system: SK-MEL-5 melanoma
UACC-62 melanoma = test system: UACC-62 melanoma
SK-MEL-28 melanoma = test system: SK-MEL-28 melanoma
SK-MEL-2 melanoma = test system: SK-MEL-2 melanoma
EKVX NSCLC = test system: EKVX NSCLC
SN12C renal = test system: SN12C renal
UO-31 renal = test system: UO-31 renal
TK-10 renal = test system: TK-10 renal
ACHN renal = test system: ACHN renal
CAKI-1 renal = test system: CAKI-1 renal
A498 renal = test system: A498 renal
CCRF-CEM leukemia = test system: CCRF-CEM leukemia
MOLT-4 leukemia = test system: MOLT-4 leukemia

Compound | growth (HCT-15 colon) | growth (HT29 colon) | growth (SNB-75 CNS) | growth (SNB-19 CNS) | growth (U251 CNS) | growth (PC-3 prostate) | growth (SK-MEL-5 melanoma) | growth (UACC-62 melanoma) | growth (SK-MEL-28 melanoma) | growth (SK-MEL-2 melanoma) | growth (EKVX NSCLC) | growth (SN12C renal) | growth (UO-31 renal) | growth (TK-10 renal) | growth (ACHN renal) | growth (CAKI-1 renal) | growth (A498 renal) | growth (CCRF-CEM leukemia) | growth (MOLT-4 leukemia)
COc1ccc(/C=C(\C#N)c2cc3ccccc3n2S(C)(=O)=O)cc1 | 46.4% | 102% | 73.1% | 82.3% | 96.8% | 80.2% | 87.8% | 58.1% | 82.5% | 101% | 85.9% | 90.8% | 56.2% | 125% | 91.2% | 53.2% | 99.2% | 86% | 89.8%
Cc1cc2nc3c4cc([N+](=O)[O-])cc([N+](=O)[O-])c4n(CCN(C)C)c3nc2cc1C | 57.2% | 65.6% | 72.3% | 68.2% | 81.6% | 77.1% | 92.4% | 87% | 98.6% | 108% | 82.7% | 59.7% | 40.4% | 117% | 35.5% | 49.6% | 97% | 63.1% | 31.3%
COc1cccc2c1C(=O)c1c(O)c3c(c(O)c1C2=O)C[C@@](O)(C(=O)CO)C[C@@H]3OC1C[C@H](N)[C@H](O)[C@H](C)O1 (stereo not given in full) | 18.4% | -13.1% (active) | -76.1% (active) | 8.7% (active) | 2.94% (active) | -2.52% (active) | -86.4% (active) | -59% (active) | -30% (active) | -75.3% (active) | 1.39% (active) | 6.88% (active) | -40.7% (active) | 5.67% (active) | -11% (active) | 1.49% (active) | -75.1% (active) | -25.7% (active) | -8.66% (active)
C=C(C)[C@@H]1CC[C@]2(C(=O)N3CCN(CC)CC3)CC[C@]3(C)[C@H](CC[C@@H]4[C@@](C)(CCC(=O)N5CCN(CC)CC5)[C@H](C(=C)C)CC[C@]43C)[C@@H]12 | 9.11% (active) | 17.3% | 69.2% | 85.1% | 40.6% | 32.5% | 45.5% | 50.9% | 55.8% | 90.2% | 52.5% | 66.9% | 28.2% | 49.6% | -49.8% (active) | -15.3% (active) | 92.6% | 49.4% | 34%
O=C1c2cccc3cccc(c23)C(=O)N1CC#Cc1ccc2c3c(cccc13)C(=O)N(CCO)C2=O | 82.1% | 96.5% | 69.9% | 96.3% | 93.1% | 84.8% | 90.8% | 93.1% | 112% | 102% | 76.3% | 90.7% | 57.3% | 165% | 87.1% | 56.8% | 105% | 80.6% | 62.3%
O=C(/C=C/c1ccc2ccccc2c1)Nc1ncc(Cc2ccccc2)s1 | 55.7% | 69.5% | 34.4% | 69.5% | 25.8% | 71.2% | 92.8% | 59.8% | 85% | 98.1% | 71.4% | 43.9% | 43.5% | 22.6% | 6.83% (active) | 45.1% | 86.2% | 49.2% | 65.8%
N#Cc1c(-c2ccco2)nc2c(c(-c3ccccc3)nn2-c2ccccc2)c1-c1ccc(O)cc1 | 38.4% | 30.2% | 71.1% | 95.9% | 61.6% | 23.8% | 87.1% | 89.2% | 74.7% | 70.4% | 56.4% | 82.4% | 92% | 89.2% | 72.4% | 58.9% | 90.9% | 41.5% | 9.84% (active)
CC1(C)C(=O)/C(=C\c2ccccn2)C[C@]2(C)[C@H]3CC[C@@H]4[C@@H](C(=O)/C=C/c5ccccn5)CC[C@@]4(C)[C@]3(C)CC[C@@H]12 | -31% (active) | -13.6% (active) | -3.97% (active) | 4.66% (active) | -80.5% (active) | 9.61% (active) | -82.5% (active) | -54.2% (active) | -32.1% (active) | -25.6% (active) | -16.4% (active) | -4.12% (active) | -99.6% (active) | -21.7% (active) | -89% (active) | -20.3% (active) | -80.6% (active) | 6.8% (active) | 7.28% (active)
Cc1csc(Nc2nc(-c3ccc(Cl)cc3)nc(C(Cl)(Cl)Cl)n2)n1 | 84.1% | 63.1% | 89.4% | 72.9% | 72.8% | 74.1% | 93.1% | 83.2% | 92% | 112% | 76.6% | 94.1% | 84.8% | 100% | 49.5% | 78.1% | 85.2% | 90% | 84.4%
CC(=O)O[C@H]1CC[C@]2(C)[C@H]3CC=C4[C@@H]5[C@H](C)[C@@H](C)CC[C@]5(C(=O)NCCNCCNCCN)CC[C@@]4(C)[C@]3(C)CC[C@H]2C1(C)C | 63.3% | 42.5% | 70.8% | 82.6% | 70.1% | 57.7% | 96.3% | 91.7% | 90.1% | 105% | 72.6% | 78.3% | 63.5% | 101% | 91.5% | 55.8% | 95.4% | 62.1% | 49.9%
COc1ccc(/C=C/C(=O)c2ccc([N+](=O)[O-])cc2)cc1 | 104% | 95.3% | 104% | 96.9% | 97.5% | 92% | 105% | 88% | 112% | 98.9% | 128% | 102% | 89.9% | 101% | 108% | 123% | 107% | 85.3% | 86.3%
CC(=O)c1c(C)[nH]c(-c2nc3ccc(N4CCN(C)CC4)cc3[nH]2)c1-c1ccc(N(C)C)cc1 | 4.03% (active) | 9.08% (active) | -9.22% (active) | 42.4% | 51% | 42% | 2.25% (active) | 21.1% | 45.8% | 64.3% | 34.5% | 48.2% | 7.2% (active) | -6.31% (active) | 19.8% | 10.3% | 6.38% (active) | 36.3% | 45.5%
O=C(/C=C/c1cccc(O)c1)c1ccccc1O | 92.9% | 87.7% | 72% | 90.1% | 77% | 83.8% | 92.3% | 87.4% | 98.2% | 84.1% | 86.9% | 83.7% | 73.9% | 121% | 86.9% | 50.4% | 106% | 47.1% | 66.9%
C=C(C)[C@@H]1CC[C@]2(C)[C@H](CC=C3[C@@H]4CC(C)(C)CC[C@]4(C(=O)OC)CC[C@]32C)[C@@]1(C)CC/C(N)=N/O | 18.5% | 24.3% | 101% | 67.9% | -81.8% (active) | 26.6% | -19.9% (active) | 58.6% | 60.9% | 46.6% | 25.2% | 36.4% | 40.3% | 67.9% | 43.8% | 37% | 77.7% | 37.3% | 6.47% (active)
CCc1nnc(NC(=O)c2ccoc2COc2ccccc2)s1 | 24.3% | 28.6% | 8.1% (active) | 42.4% | 49.7% | 67% | 44.5% | 34.8% | 51.2% | 54.3% | 58.2% | 55.7% | 60.7% | 108% | 64.8% | 41.9% | 59.2% | 39.3% | 25.3%
